Assay results as given in PubChem BioAssay (NCI).
About 79,000 compounds went through this panel and 15% of them were active in at least one assay; those are over-represented in the sample as a whole. A number with no mark means an inactive call. Calls of active or inactive are those of the source. Cut-off read from the data, not from the text of the source: active = growth inhibition above about 70%; inactive = the rest.

Tests used:
[1] = NCI Yeast Anticancer Drug Screen. Data for the rad50 strain (AID 155);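 note: 0% = growth of vehicle-only cultures of the same strain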; conditions: S. cerevisiae rad50 strain growth inhibition, hits give high values
How it was run: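 Genetically altered yeast (DNA repair pathway); compound treatment; growth inhibition vs vehicle ctrl.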

[2] = NCI Yeast Anticancer Drug Screen. Data for the mec2-1 strain (AID 157); conditions: S. cerevisiae mec2-1 strain, hits give high values
How it was run: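 Using mec2-1 yeast: add compound, measure growth, express inhibition versus vehicle-treated cultures.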

[3] = NCI Yeast Anticancer Drug Screen. Data for the sgs1 mgt1 strain (AID 161);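 note: 0% = growth of cultures given vehicle only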; conditions: S. cerevisiae sgs1 mgt1 strain, hits give high values
How it was run: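 Growth of a repair-deficient yeast mutant was monitored after compound treatment and expressed as inhibition relative to vehicle-treated cultures.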

[4] = NCI Yeast Anticancer Drug Screen. Data for the cln2 rad14 strain (AID 165);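 note: 0% = growth equal to vehicle treated cultures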; conditions: S. cerevisiae cln2 rad14 strain, hits give high values
How it was run: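 Yeast strain cln2 rad14, bearing defects in cell cycle control and DNA repair, serves as the test system; values reflect growth inhibition compared with vehicle.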

[5] = NCI Yeast Anticancer Drug Screen. Data for the bub3 strain (AID 167); conditions: S. cerevisiae bub3 mutant strain, hits give high values
How it was run: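 Yeast carrying a defined mutation is treated with each compound, and growth is compared with that of vehicle-exposed cells to give inhibition.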

[6] = NCI Yeast Anticancer Drug Screen. Data for the mlh1 rad18 strain (AID 175); conditions: S. cerevisiae mlh1 rad18 strain growth inhibition, hits give high values
How it was run: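 Steps: expose repair-defective yeast to compound; measure growth; express inhibition against vehicle-treated controls.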

[7] = at 5.0 µM (retest, dose inferred, filed as 0.5)
[8] = at 50.0 µM (retest, dose inferred, filed as 5.0)

| SMILES | growth inhibition [1, 7] | growth inhibition [1, 8] | growth inhibition ([1]; at 50.0 µM) | growth inhibition [2, 7] | growth inhibition [2, 8] | growth inhibition ([2]; at 50.0 µM) | growth inhibition [3, 7] | growth inhibition [3, 8] | growth inhibition ([3]; at 50.0 µM) | growth inhibition [4, 7] | growth inhibition [4, 8] | growth inhibition ([4]; at 50.0 µM) | growth inhibition [5, 7] | growth inhibition [5, 8] | growth inhibition ([5]; at 50.0 µM) | growth inhibition [6, 7] | growth inhibition [6, 8] | growth inhibition ([6]; at 50.0 µM) |
| --- | --- | --- | --- | --- | --- | --- | --- | --- | --- | --- | --- | --- | --- | --- | --- | --- | --- | --- |
| Nc1ncnc2nn(C3OC(CO)C(O)C3O)nc12 (configuration not stated) | 15% | 20% | 29.1% | 2% | 6% | -26.2% | -7% | 6% | -22.1% | -29% | -18% | 33.1% | 0% | 1% | -70.4% | 4% | 0% | -4.75% |
| O=C1C=CCCCC1(c1ccccc1)c1ccccc1 | 2% | 8% | 77.5% (active) | 0% | 14% | 70.3% (active) | 5% | 15% | 85.4% (active) | 9% | 4% | 19.9% | -3% | -6% | 52.2% | -3% | 12% | 73.6% (active) |
| Cc1c(O)ccc2c1OCC(c1ccc(Cl)cc1)C2 (configuration not stated) | -19% | 72% (active) | 87.9% (active) | 0% | 13% | 70.2% (active) | -7% | 21% | 72.8% (active) | 10% | 39% | 78.5% (active) | 32% | 85% (active) | 92.9% (active) | -10% | 43% | 94.2% (active) |
| Cn1c2ccccc2c2cc3cnccc3cc21 | -98% | 95% (active) | 98.5% (active) | -50% | 73% (active) | 96.4% (active) | -57% | 82% (active) | 92.6% (active) | -55% | 88% (active) | 96.3% (active) | -68% | 89% (active) | 90.8% (active) | -164% | 93% (active) | 98.7% (active) |
| Cc1ccc(SCC#CC#CCS(=O)c2ccc(C)cc2)cc1 (configuration not stated) | 100% (active) | 98% (active) | 98.3% (active) | 87% (active) | 99% (active) | 98.5% (active) | 100% (active) | 99% (active) | 97.8% (active) | 44% | 98% (active) | 98% (active) | 82% (active) | 98% (active) | 97% (active) | 97% (active) | 98% (active) | 97.6% (active) |
| CCc1ccc(/C=C/C(=O)C2CN(CC)CCC2(O)/C=C/c2ccc(CC)cc2)cc1 (configuration not stated) | 4% | 99% (active) | 91.5% (active) | 2% | 99% (active) | 92.8% (active) | 2% | 99% (active) | 92% (active) | 4% | 99% (active) | 89.8% (active) | 8% | 98% (active) | 91.2% (active) | 13% | 99% (active) | 91.5% (active) |
| Cc1[nH]nc(C(=O)N/N=C/c2ccccc2Cl)c1N=NN(C)C | 41% | 91% (active) | 92.5% (active) | 50% | 93% (active) | 92.4% (active) | 33% | 94% (active) | 91.9% (active) | 5% | 93% (active) | 93.7% (active) | 12% | 88% (active) | 89.7% (active) | 72% (active) | 94% (active) | 95.3% (active) |
| O=C1c2ccc(S(=O)(=O)O)cc2C(=O)c2ccc(S(=O)(=O)O)cc21 | 3% | 23% | 49.3% | -1% | 21% | 25.5% | 5% | 36% | 47.5% | 2% | 26% | -62.8% | 1% | 19% | 55.4% | 4% | 31% | 74% (active) |
| O=C(O)c1ccc2c(Br)ccc3c2c1CC3 | 13% | 8% | 77.3% (active) | -13% | 25% | 56.1% | -6% | 16% | 73.5% (active) | -8% | -1% | 18.1% | -2% | 20% | 8.05% | 34% | 35% | 68.6% |
| CC(C)(O)[C@H](CCO)O[Si](c1ccccc1)(c1ccccc1)C(C)(C)C | 26% | 97% (active) | 98.3% (active) | 18% | 98% (active) | 92% (active) | 13% | 97% (active) | 98.2% (active) | 17% | 97% (active) | 97.5% (active) | 4% | 98% (active) | 98.5% (active) | 23% | 97% (active) | 98.6% (active) |
| C[n+]1c(-c2ccc(/C=N\Nc3nnc(S)n3/N=C/c3ccc(-c4cn5ccccc5[n+]4C)cc3)cc2)cn2ccccc21 | 7% | 98% (active) | 94.5% (active) | -16% | 96% (active) | 92.9% (active) | 3% | 97% (active) | 95.8% (active) | 4% | 94% (active) | 92.1% (active) | 29% | 98% (active) | 93% (active) | 10% | 97% (active) | 96.8% (active) |
| Nc1nnc(-c2cc(=O)c3cc(Cl)ccc3o2)s1 | -1% | 13% | 60% | -1% | 8% | 20.4% | -2% | 6% | 20.1% | -2% | 11% | 10.7% | 3% | 11% | 22.4% | -1% | 10% | 10.4% |
| O=C(SC(O)c1ccc(Cl)cc1)c1ccccc1 (configuration not stated) | -7% | 58% | 79.8% (active) | -7% | 57% | 74.5% (active) | -3% | 68% | 85.3% (active) | -4% | 58% | 22.9% | -5% | 57% | 64.9% | -8% | 60% | 81.8% (active) |
| CC1(C)/C=C/C2=Nc3cc(Br)c(Br)c(Br)c3C23CC(=O)N3/C=C(\Cl)c2nc(Br)[nH]c21 (configuration not stated) | 22% | 97% (active) | 92% (active) | 15% | 96% (active) | 93.8% (active) | 32% | 98% (active) | 93.8% (active) | 29% | 98% (active) | 91.7% (active) | 12% | 98% (active) | 93% (active) | -11% | 98% (active) | 92.5% (active) |
| COc1ccc(CN2COc3c(cc(Cl)c4cccnc34)C2)cc1 | 6% | 98% (active) | 99.5% (active) | -2% | 91% (active) | 99.6% (active) | 1% | 98% (active) | 99.7% (active) | 4% | 99% (active) | 99.2% (active) | -2% | 99% (active) | 99.4% (active) | 8% | 99% (active) | 99.5% (active) |
| O=C(Oc1c(Cl)cc(Cl)c(Cl)c1Cl)Oc1c(Cl)cc(Cl)c(Cl)c1Cl | 4% | 1% | -1.15% | 5% | 4% | 15.2% | 6% | -11% | 0.3% | 6% | -11% | 6.85% | 4% | 0% | 70% (active) | 1% | -1% | 0.15% |
| COC1/C=C\OC2(C)Oc3c(C)c(O)c4c(c3C2=O)C(=O)C=C(NC(=O)C(C)=C/C=C\C(C)C(O)C(C)C2OC(C)(C)OC(C1C)C2C)C4=O (configuration not stated) | -4% | 93% (active) | 28.9% | 24% | 37% | 33.5% | 1% | 52% | 41.8% | 19% | 74% (active) | 31.9% | -3% | 93% (active) | 14.9% | 1% | 77% (active) | 38.5% |
| Cc1nc(N)nc(-c2ccccc2)c1N=Nc1ccc(Cl)cc1 | -2% | 61% | 54.9% | 17% | 73% (active) | 29.1% | 1% | 74% (active) | 23.9% | -7% | 56% | 51.3% | -1% | 86% (active) | 88.2% (active) | -13% | 89% (active) | 81.7% (active) |
| Cc1ccc(/C=N/Nc2ccc([N+](=O)[O-])cc2[N+](=O)[O-])cc1 | -2% | -4% | 19.4% | -1% | -2% | -8.75% | -3% | -3% | 10.6% | -4% | -9% | 20.1% | -3% | -4% | -9.15% | -4% | -4% | -3.9% |
